Pf Dd2 inh – blocks in vitro growth of P. falciparum Dd2; P. falciparum Dd2 growth, SYBR Green, 72 h; Potency, µM (top dose mostly 28.9 µM), for inactives: top-dose activity, negative = inhibition, usual class: inhibitors; 120,000 compounds, 4.3% hits; active = well fitted inhibition curve with a large enough effect;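 also: plate controls were DMSO vehicle for no effect and reference drug for full effect; nearly all actives have a fitted effect of over 65% in size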
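Readout: SYBR Green fluorescence, 485 nm excitation, 535 nm emission, after ~16 h lysis at 37C. Before that, Dd2-infected red cells (2.5% hematocrit) grew 72 h with compound, 29 uM top final concentration.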
An asterisk follows results filed as active; i = inactive; ! = a repeat was not active; [ ] = remark or other dose. The full list was thinned out, with hits kept by preference. Potency is read from the fitted curve at half-maximal effect.

SMILES	Pf Dd2 inh
O=C1[C@H]2CN(Cc3ccc(C(F)(F)F)cc3)C[C@H]2C(=O)N1CCc1ccccc1	i
FC(F)(F)Oc1cccc(CN2CCC[C@H]2c2nc(-c3ccc(N4CCOCC4)nc3)no2)c1	-12%
Cc1ccc(-n2ncc(C(=O)N3CCN(c4ccccn4)CC3)c2C2CCN(C(=O)OC(C)(C)C)CC2)cc1C	36%
CCN1C(=O)Cc2ccccc2C1C(=O)NCc1ccc(C)cc1 (stereo not drawn)	-17%
NC(=O)c1ccc(NC(=O)C[C@H]2NC(=O)c3ccccc3NC2=O)cc1	5%
O=c1[nH]c(C2CCN(Cc3ccc(-c4cccnc4)cc3)CC2)nc2ccc(F)cc12	4.5µM*!
Clc1cc(NCCC2CCCCC2)n2nccc2n1	-17%[44.1 µM]
CCOC(=O)C1(Cc2ccccc2F)CCCN(C(=O)c2ccc(-n3ccnc3)cc2)C1 (stereo not drawn)	i
Cc1cc(F)cc(CN2CCOc3cc([S+](=O)([O-])N(C)C)ccc3C2)c1	i
CC(C)S(=O)(=O)N1CC(N(C)Cc2cccnc2)C1	3%
Cc1oc2ccn(Cc3cccc(F)c3)c(=O)c2c1C(=O)NCc1ccccc1	i
NC(=O)[C@H](CC1CCCCC1)NC(=O)[C@H]1CN(C(=O)C2CCNCC2)CCN1C(=O)C1CCNCC1	19%
Cc1ccccc1CNC(=O)c1ccc(Cn2c(SCc3ccccc3)nc3cccnc32)cc1	11µM*
CC(C)n1cc2cc(C(=O)NCc3cnccn3)sc2c1	i
Cc1cc(C)c(NC(=O)Cn2c(=O)n(-c3ccc(F)cc3)c(=O)c3c2cc(C)n3C)c(C)c1	-6%
O=C(CN1CCC2(CC1)CC(c1ccccc1)C(=O)N2)NCC1CCCCC1 (stereo not drawn)	-29%
CCNC(=O)N[C@H]1CC[C@]2(C)CCC([C@H](C)C(=O)N(C)CCC#N)[C@H](O)[C@H]2[C@@H]1C (stereo partly drawn)	24%[44.1 µM]
COc1ccccc1OCC(=O)c1ccc2c(c1)N(CCCC(=O)N1CCOCC1)C(=O)CO2	i
COCCNC(=O)[C@H]1CN2CCC1C[C@@H]2Cn1cc(CSc2ccccc2)nn1 (stereo partly drawn)	i
Cc1cc(O)c(CN2CCN(c3ccc(F)cc3)CC2)c2oc(=O)cc(C)c12	11µM*
Cc1ccc(-n2ncc(C(=O)Nc3ccc(C)c(F)c3)c2C2CCN(C(=O)OC(C)(C)C)CC2)cc1C	-16%
O=C1CCC2(CNC(=O)C3CCC3)CCCC=C2N1 (stereo not drawn)	5%
CCOc1ccc(CCNCc2c(C(=O)O)n(Cc3ccc(C)cc3)c3cc(OC)ccc23)cc1	11µM*
CCc1nc2c(c(-c3ccc(OC)cc3)n1)CCN([S+](=O)([O-])c1cccs1)CC2	-14%
CN1C(=O)CC(C(=O)O)C12CCN(Cc1ccc(CCC(C)(C)O)cc1)CC2 (stereo not drawn)	12%
SMILES	Pf Dd2 inh
CCOCCn1cc(C2CCN(S(=O)(=O)c3ccc(Cl)cc3Cl)CC2)c2ccccc21	-9%
Cc1ncc2c(n1)C[C@@H]1CC[C@H]2N1C(=O)Cc1cccc(F)c1	-5%
O=C(NCCOc1ccccc1)[C@@H]1C[C@@H](c2ccc(F)cc2)N([S+](=O)([O-])c2cccnc2)C1	-22%
CCOc1ccccc1C(=O)N1CCC2(CC1)CC(O)CCO2 (stereo not drawn)	-28%
Cc1cc(NC(=O)N2CC=C(c3c[nH]c4ccccc34)CC2)ccc1Br	-3%
O=C(N1CCOCC1)N1CCN(c2cc(Cl)ncn2)C(=O)C1	9%
C#CCNC(=O)c1cc(-c2cccc(C(F)(F)F)c2)c2nncn2n1	14µM*
O=C(Cn1cccc1-c1nc(-c2ccccc2)no1)N1CCN(c2ccccc2F)CC1	7.9µM*
CCc1nnc2ccc(NCc3ccccc3)nn12	6.3µM*
Cc1ccc(-c2nc3ccccn3c2Nc2ccc3c(c2)OCCO3)s1	i
O=C1C2=C(Nc3ccccc3SC2c2ccc(Cl)c(Cl)c2)c2ccccc21 (stereo not drawn)	3.5µM*
CCCCNC(=O)CN1C(=O)CSc2ccc(S(=O)(=O)N3CCC(C)CC3)cc21	0%
CC(C)CCN1CCC(O)(c2csc(CN3CCc4ccccc4C3)n2)CC1	13µM*
Cc1ccccc1C(=O)Nc1ccc2nc(N3CCCCC3)cc(C)c2c1	i
COCCN1CCCCCC(O)c2cc(C(=O)NCC(C)C)ccc21 (stereo not drawn)	-11%
COc1ccc(NC(=O)c2cc(NC(=O)C3CCC3)cc3nc(C)ccc23)cc1	i
COCCNC(=O)[C@H]1C[C@H](Oc2cccnc2)CN1C(=O)NCCc1ccccc1	11%
O=c1c2c(CO)c(-c3ccc(F)cc3)nn2ccn1Cc1ccc(Br)cc1	8.9µM*
Cc1ccc(NS(=O)(=O)c2ccc3[nH]c4c(c3c2)CCCCCC4)cc1	i
COc1ccc(CN2C=C(C(=O)OCc3nc(-c4ccccc4)no3)C(C)=NS2(=O)=O)cc1	i
Cc1ccccc1Nc1c(-c2ccc(Cl)s2)nc2c(C)cccn12	-11%
CCN(C1CCOCC1)C1CN(S(C)(=O)=O)C1	24%
Cc1ccc(C(=O)N2CCC3(CC2)CCN(Cc2cccs2)c2ccccc2O3)cc1	-17%
CC1CCCN1Cc1c(C(=O)N2CCCCCCC2)nc2sccn12 (stereo not drawn)	-1%
CCOC(=O)C1=C(CNCc2ccc(Cl)cc2)NC(=O)NC1c1ccccc1 (stereo not drawn)	-8%
SMILES	Pf Dd2 inh
Cc1ccc(-c2ccc3nnc(CNC(=O)c4cc(F)ccc4Cl)n3n2)cc1	30%
CN1CCc2c([nH]c3ccccc23)C12CCN(C(=O)Cc1cccnc1)CC2	-27%
COc1cc(OC)cc(-c2nc3nc(C)c(CCC(=O)NCCC(C)C)c(C)n3n2)c1	43%
CCOC(=O)N1CCC(NC(=O)c2ccc3c(c2)N(Cc2cccc(C)c2)C(=O)c2ccccc2S3(=O)=O)CC1	11µM*
O=C(O)C1CCc2nnc(C3CCCN([S+](=O)([O-])c4ccccc4)C3)n21 (stereo not drawn)	6%
CN(C)C(=O)CN1C(=O)CO[C@H](c2ccc(NC(=O)Nc3ccccc3)cc2)[C@H]1CO	-12%[44.1 µM]
CCOC(=O)c1ccccc1NC(=O)c1cc2ccc3cccnc3c2[nH]1	-14%
O=C(O)CCC(=O)N1C[C@@H]2C[C@H]1C(=O)N(Cc1ccc(OC(F)(F)F)cc1)c1ccccc1O2	-17%
O=C(Cc1ccc(F)cc1)Nc1cccc(-c2nnc3n2CCCC3)c1	7.1µM*
COc1cccc(C(=O)N2CCC(N3C[C@H](O)C[C@H]3C(=O)NCC3CC3)CC2)c1	-25%
CCCc1noc(-c2cccn3c(CNC(=O)Cc4ccc(Cl)cc4)nnc23)n1	-1%
O=C1C2CN(Cc3ccncc3Cl)CCC2OCCN1Cc1ccccc1F (stereo not drawn)	i
CCc1cc(=O)n(CC(=O)Nc2ccccc2C)c(-c2cccc(F)c2)n1	-13%
CN1CCN([C@H]2[C@@H]3OC[C@@H](O3)[C@@H](NCc3ccccn3)[C@@H]2O)CC1	2%[44.1 µM]
O=C(c1ccc(Cl)nc1)N1CCC(c2nn(-c3ccccc3)c(=O)[nH]2)CC1	-19%
COc1ccc(-c2nn(-c3ccccc3)cc2CN2CCC(F)CC2)c(F)c1	11µM*
Cc1cccc(N2CCN(c3nc4ccccc4c4nc(-c5cccnc5)nn34)CC2)c1C	14%
CN(c1ccccc1)c1cc(=O)c2ccnc(N3CCN(c4ccccn4)CC3)c2o1	13µM*
CN1CCOc2c(C(=O)NCc3cccnc3)cc(-c3ccccc3F)cc21	-9%[44.1 µM]
CC1CCN(CCCNC(=O)CN2C(=O)CSc3ccc(S(=O)(=O)N4CCC(C)CC4)cc32)CC1	8.9µM*

Source: PubChem (National Center for Advancing Translational Sciences (NCATS))
